Assay outcomes from PubChem BioAssay.
The list is not random: actives were taken first. Their share in the collection is about 1.7%.
CHT allo act: allosteric activators of human choline transporter CHT; Q9GZV3; CHT-expressing cells, membrane potential dye, choline EC20; active compounds read high; LV-AA mutant CHT in HEK293 cells; B-score at 10 µM; 0.49% of 310,000 active; AID 488977;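 active = initial fluorescence not abnormally high and integrated response B-score, plate-corrected, over 3 SD above library mean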
Target sequence (Q9GZV3 whole entry, looked up): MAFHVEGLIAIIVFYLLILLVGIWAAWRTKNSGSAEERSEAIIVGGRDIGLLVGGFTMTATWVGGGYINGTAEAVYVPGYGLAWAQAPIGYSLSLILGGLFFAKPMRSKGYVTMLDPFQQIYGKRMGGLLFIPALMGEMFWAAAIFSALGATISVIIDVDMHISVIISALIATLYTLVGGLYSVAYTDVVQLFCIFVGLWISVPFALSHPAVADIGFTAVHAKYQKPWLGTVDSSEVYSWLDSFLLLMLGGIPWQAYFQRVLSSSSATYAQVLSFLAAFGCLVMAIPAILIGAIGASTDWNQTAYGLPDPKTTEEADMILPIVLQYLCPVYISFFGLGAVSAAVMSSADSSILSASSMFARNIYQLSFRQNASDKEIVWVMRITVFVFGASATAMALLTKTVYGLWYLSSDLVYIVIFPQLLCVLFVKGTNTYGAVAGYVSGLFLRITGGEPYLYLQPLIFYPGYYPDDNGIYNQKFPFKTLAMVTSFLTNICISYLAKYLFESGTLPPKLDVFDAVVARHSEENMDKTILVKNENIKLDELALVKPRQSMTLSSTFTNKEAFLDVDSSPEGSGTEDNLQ
CHT inh: inhibitors of human choline transporter CHT; Q9GZV3; B-score at 10 µM; 0.86% of 310,000 active; AID 488975; CHT-expressing cells, membrane potential dye, choline response; active compounds read low;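 active = B-score over 3 SD under the library average, and starting fluorescence ratio not unusually high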;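 also: choline stimulus applied at its EC90 after an EC20 pre-addition; B-score computed on integrated fluorescence ratio after choline addition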
H9c2 TAG inh: reduces triacylglycerol accumulation in H9c2 cells | Nile Red lipid (TAG) fluorescence; cells loaded with 200 µM oleic acid | inhibition, % at 12.5 µM | 0.66% of 230,000 active | AID 651582;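 active = pattern-corrected inhibition of lipid staining of at least 50% with the nuclear-stain viability signal not falling by more than 50%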;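 also: 0% = DMSO wells and 100% = triacsin C control wells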
MIN6 prolif: inducers of beta-cell replication in MIN6 cells; MIN6 cells proliferation, ATPlite luminescence, 48 h; cells starved in 0.2% serum; 100% = growth in 10% serum; proliferation, % at 10 µM; 0.29% of 330,000 active;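 active = compounds whose signal lies at least 3.5 SD above the mean of all wells on their plate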;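 also: 0% = DMSO-treated cells in low-serum medium and 100% = 10% serum control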
CHT act confirm: confirmation of human choline transporter (CHT) activators. shares compounds with CHT allo act. CHT-expressing cells, membrane potential dye fluorescence (FDSS); % of choline EC20–EC90 response window; HEK293 expressing CHT LV-AA mutant; choline added at its EC20. activation, % at 10 µM. 91% of 2,500 active. AID 504833;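 active = primary screen active, with duplicate mean activation above negative control mean plus 3 SD, cut at about 11% in these data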
HEK293 MP dye: CHT activator counter-screen hit in parental HEK293 cells; shares compounds with CHT allo act; membrane potential dye fluorescence (FDSS); measured after EC20 choline addition; ratio readout change at 10 µM, hits read low; 62% of 2,500 active;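 active = duplicate-averaged ratio beyond 3 SD from buffer wells, up or down, though filed actives are nearly all decreases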
Numbers without * were called inactive; i = inactive; x = no result shown.

SMILES	CHT allo act	CHT inh	H9c2 TAG inh	MIN6 prolif	CHT act confirm	HEK293 MP dye
Nc1cc2[nH]c(=O)c3ccccc3c2cc1[N+](=O)[O-]	x	x	-3.2	x	x	x
O=C1c2ccccc2N2C(=O)c3ccccc3C2N1Cc1ccccc1 (centres undefined)	i	i	0.7	4.0	25.5*	i
CCCC(C)CO (centres undefined)	x	x	x	-0.1	x	x
CC[n+]1c(/C=C(\C)SC)sc2ccccc21	7.35*	i	x	-4.5	58.3*	-24.8*
O=[N+]([O-])c1ccc(-c2nc(-c3ccncc3)no2)cc1	i	i	-6.5	-1.2	26.0*	-36.4*
COc1ccc(Oc2nc(SC)nc3ccsc23)cc1	i	i	x	0.1	x	x
Cn1cnc2c1c(=O)n(Cc1cccc(F)c1)c(=O)n2C	i	i	x	0.6	x	x
COc1ccc(CC2(C)OC(c3ccc(C)c([N+](=O)[O-])c3)=NN2C(C)=O)cc1 (centres undefined)	i	i	-9.4	0.0	27.0*	i
COc1ccc(CCCNC(=O)C2(C)Cc3c(-c4ccc5c(c4)OCO5)ccnc3O2)cc1 (centres undefined)	x	x	7.9	x	x	x
COc1ccc(NC(=O)CCn2cccc2)c(OC)c1	i	i	-17.6	-2.5	x	x
c1ccc(-c2cn(-c3ccccc3)c3[n+]2CCS3)cc1	6.76*	i	-39.8	-5.1	55.6*	-34*
Cc1cccc2nc(CSc3nc4cc([N+](=O)[O-])ccc4s3)cn12	i	i	x	2.9	x	x
O=C(NCc1ccccc1)C12CN(Cc3ccccc3)CC1C(c1cccc([N+](=O)[O-])c1)=NO2 (centres undefined)	i	i	x	-6.5	x	x
CCOC(=O)C1(CC2CCCCO2)CCN(Cc2cc(F)ccc2-n2cccn2)CC1 (centres undefined)	9.41*	i	-0.7	-2.3	49.1*	i
CN1CCN(c2nc3c(c(=O)n(C)c(=O)n3C)n2CCSc2nc3ccccc3s2)CC1	7.35*	i	28.2	-2.1	65.5*	-46.2*
COc1cccc2c3c(c(C)nc12)CC(C)O3 (centres undefined)	9.94*	i	-7.8	0.6	52.8*	-69.5*
CCc1ccc2nc(N=C(N)N)nc(C)c2c1	i	i	1.1	-5.6	x	x
O=C(c1cc([N+](=O)[O-])ccc1N1CCCCC1)N1CCc2ccccc21	i	i	19.1	-1.7	35.3*	i
CN(Cc1cccc2ccccc12)C(=O)c1cc(COc2c(F)cccc2F)on1	i	i	-1.9	-0.5	40.1*	i
CN1CCN(c2nc3c(c(=O)[nH]c(=O)n3C)n2CCCSc2nnnn2-c2ccccc2)CC1	6.59*	i	-5.0	-0.8	47.3*	-49.4*
COc1ccc(C(c2nnnn2CC2CCCO2)N2CCC(C(N)=O)CC2)cc1 (centres undefined)	i	i	-5.0	0.4	-0.9	i
Cc1ccc(Cl)cc1NC(=O)COC(=O)CSc1ccccc1	x	x	-13.2	-1.6	x	x
NC(=O)c1ccc(N=Nc2c(-c3ccccc3)[nH]n(-c3ccccc3)c2=O)cc1	i	i	x	-5.2	x	x
COc1cc2c(cc1OC)-c1cc(NC3CCCCC3)nc(=O)n1CC2	i	i	14.5	0.3	x	x
Cc1c2c(n3c(nc4ccccc43)c1C#N)N(CCCN(C)C)CC2	6.99*	i	15.4	0.0	43.7*	-66.4*
SMILES	CHT allo act	CHT inh	H9c2 TAG inh	MIN6 prolif	CHT act confirm	HEK293 MP dye
O=C(NCc1ccco1)c1ccc(CS(=O)Cc2ccc(Cl)cc2)o1 (centres undefined)	i	i	x	4.2	x	x
COc1ccc(CNC(=O)C(c2ccc(C)o2)N(Cc2cccs2)C(=O)Cc2cccs2)cc1 (centres undefined)	i	i	16.9	-3.1	x	x
NC1CCN(c2c(F)cc3c(=O)c(C(=O)O)cn(C4CC4)c3c2Cl)C1 (centres undefined)	i	i	3.7	-1.9	18.3*	-48*
COC(=O)CC/C(O)=C1\C(=O)CC(C)(C)CC1=NCCc1nc2ccccc2[nH]1	i	i	x	-3.5	x	x
Cn1c(=O)[nH]c(=O)c2c1nc(N1CCCCC1)n2CCCSc1nnnn1-c1ccccc1	i	i	x	1.2	x	x
CCOCCCNC(=O)c1ccc(OC2CCN(C(C)=O)CC2)c(OC)c1	i	i	-2.0	-0.4	x	x
Cc1nnc(Sc2cc(C(=O)NCCCN(C)Cc3ccccc3)c3ccccc3n2)s1	6.48*	i	x	1.5	24.2*	-28.7*
Cc1nn(CC(C)C)c(Cl)c1C(=O)N(C)CC(=O)Nc1ccc(Cl)cc1	x	x	6.5	x	x	x
C=CCN1CCN(C(c2cc(OC)ccc2OC)c2nnnn2CC2CCCO2)CC1 (centres undefined)	6.31*	i	4.3	-0.6	15.8*	i
COc1ccc(S(=O)(=O)NCC2CCCO2)cc1NC(=O)c1ccc(Cl)cc1 (centres undefined)	i	i	-10.4	-5.6	x	x
Cc1cc(S(=O)(=O)NCc2ccc(N3CCN(C)CC3)cc2)c(C)s1	i	i	-18.8	-2.7	x	x
CCN(CC)c1nc(N2CCN(C)CC2)nc2ccccc12	i	i	17.2	-4.6	60.1*	-57.6*
COc1cc2c[n+](C)c3c4ccccc4ccc3c2cc1OC	x	x	-20.6	x	x	x
COc1ccccc1CNc1nc2ccccc2n1CCN1CCCCC1	6.3*	i	-2.6	-4.5	39.7*	-22*
CC[N+](CC)(CC#Cc1ccccc1)CC#Cc1ccccc1	7.7*	i	-1.9	-6.3	48.6*	i
CCOc1ccc(C(CC(=O)O)NC(=O)C2c3ccccc3Oc3ccccc32)cc1 (centres undefined)	i	i	x	-0.4	x	x
Cc1ccc2nc(C)cc(NCCO)c2c1	8.72*	i	5.1	0.5	53.4*	-66.6*
COc1ccc2nc3ccccc3nc2c1NC(=O)c1ccc(Cl)cc1Cl	i	i	x	-2.1	x	x
C/C(=N\NC(=O)c1nn(C)c(C)c1Br)c1ccc(NC(=O)c2ccccc2F)cc1	i	i	x	-1.8	x	x
CC(C)(C)NC(=O)C(c1ccc(-c2ccccc2)cc1)N(C[C@H]1CC[C@@H]([C@@H]2CC[C@H](CO)O2)O1)C(=O)c1ccc(C(C)(C)C)cc1 (some centres undefined)	x	x	43.5	x	x	x
CCCn1c(CN2CCN(C(=O)OCC)CC2)nc2cc(NC(=O)CC)ccc21	i	i	x	-3.9	9.8*	i
O=C(Nc1scc(-c2ccccc2)c1C(=O)O)c1ccc(F)cc1	i	i	2.7	-1.0	x	x
CCC[C@H]1COCCS(=O)(=O)N1Cc1ccccc1F	i	i	1.8	-0.7	3.0	i
O=c1cc(CN2CCN(CCO)CC2)c2cc3c(cc2o1)CCC3	i	i	-23.6	-0.7	45.5*	-43.7*
Cc1nc2c(C)cccc2c2c1CCN2c1ccccc1F	i	i	-2.2	2.7	46.7*	-53.8*
SMILES	CHT allo act	CHT inh	H9c2 TAG inh	MIN6 prolif	CHT act confirm	HEK293 MP dye
COc1ccc(OC)c(-n2c(SCC(=O)NCC3CCCO3)nc3ccccc3c2=O)c1 (centres undefined)	x	x	3.3	2.8	x	x
O=C(Nc1ccc(F)c(Cl)c1)c1cc(C2CCCCN2C(=O)c2ccc3c(c2)CCO3)on1 (centres undefined)	x	x	0.2	x	x	x
CCN1/C(=C/C=C/C=C/C=C/c2sc3ccccc3[n+]2CC)Sc2ccccc21	9.61*	i	x	-5.0	28.6*	-35.4*
CCN(CC)CCCCNc1ncc2cc(-c3cc(OC)cc(OC)c3)c(NC(=O)NC(C)(C)C)nc2n1	6.73*	i	45.6	-7.6	46.5*	-22.8*
COc1cccc(N2CCc3c(C)nc4ccc(Cl)cc4c32)c1	i	i	x	x	41.5*	-28.7*
CCn1c(SCC(=O)N2CCCc3ccccc32)nc2cccnc21	i	i	22.4	0.4	x	x
